From PubChem BioAssay AID489043 (National Center for Advancing Translational Sciences (NCATS), 2010)
Records with an inconclusive call do not appear. Unmarked numbers belong to inactive results. Active and inactive are the calls of the source. Calls follow the shape of the dose curve; as a rule, active = well fitted activation curve with a large enough effect; inconclusive = small, poorly fitted or top-dose-only effect; inactive = flat fitted curve, though single readings scatter.

Molecular target: Relaxin receptor 2 (Homo sapiens) (UniProt Q8WXD0)
Sequence (Q8WXD0 whole entry, looked up): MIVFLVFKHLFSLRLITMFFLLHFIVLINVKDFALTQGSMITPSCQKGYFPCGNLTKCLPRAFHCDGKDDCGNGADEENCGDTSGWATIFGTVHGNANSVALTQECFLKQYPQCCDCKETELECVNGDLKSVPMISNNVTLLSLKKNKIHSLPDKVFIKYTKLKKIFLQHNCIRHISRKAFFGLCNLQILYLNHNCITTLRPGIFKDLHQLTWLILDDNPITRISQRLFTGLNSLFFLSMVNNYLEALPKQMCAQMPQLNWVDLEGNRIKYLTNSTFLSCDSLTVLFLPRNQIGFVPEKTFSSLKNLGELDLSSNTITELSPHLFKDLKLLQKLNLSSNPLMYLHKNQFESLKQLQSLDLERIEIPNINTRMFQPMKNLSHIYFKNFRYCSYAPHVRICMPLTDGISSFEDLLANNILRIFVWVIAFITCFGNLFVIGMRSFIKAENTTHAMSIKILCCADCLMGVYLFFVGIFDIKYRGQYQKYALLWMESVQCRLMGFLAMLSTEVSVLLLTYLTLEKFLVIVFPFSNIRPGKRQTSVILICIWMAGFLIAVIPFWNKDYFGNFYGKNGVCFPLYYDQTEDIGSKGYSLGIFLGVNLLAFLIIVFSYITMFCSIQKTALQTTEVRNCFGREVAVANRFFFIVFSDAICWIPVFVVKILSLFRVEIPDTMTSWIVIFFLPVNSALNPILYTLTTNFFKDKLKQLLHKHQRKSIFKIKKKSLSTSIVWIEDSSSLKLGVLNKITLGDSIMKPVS
Test: qHTS Assay for Agonists of the Relaxin Receptor RXFP1: RXFP2 Hit Validation; also: nearly all actives have a fitted effect of over 65% in size;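 as to activation: 0% = buffer only basal cAMP and 100% = 29 nM porcine relaxin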
Details: HEK293 RXFP2 cAMP TR-FRET, 30 min; series mostly up to 115 µM; activation: at the top concentration
Outline: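 HEK293 cells expressing RXFP2, cultured 16-24 hr, treated 30 min at 37C with compounds plus PDE4 inhibitor Ro 20174. cAMP measured by HTRF TR-FRET; EC50 from Hill fits, normalized to buffer and 29 nM porcine relaxin.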
Potency is read from the fitted curve at half-maximal effect.

| Compound | activation | Potency |
| --- | --- | --- |
| COc1ccc(CC(=O)N/N=C/c2cccnc2)cc1OC | -3.6% |  |
| O=C(Nc1ccccc1)c1ccccc1NC(=O)C1CCCCC1 | 5.98% [at 125 µM] |  |
| O=C(O)c1cccc(CSc2nnc(Cc3ccccc3)o2)c1 | 3.94% [at 44.7 µM] |  |
| Cc1ccc(-n2nnc3c(=O)n(CC(=O)NCC4CCCO4)cnc32)cc1 (configuration not stated) |  | 30.9 µM (active) |
| O=C(Nc1ccccc1C(=O)N1CCOCC1)c1ccco1 | 0.881% [at 125 µM] |  |
| Cc1ccc(NC(=O)CCc2nnc3ccc(N4CCN(C)CC4)nn23)cc1F |  | 38.9 µM (active) |
| NC(=O)c1ccccc1NC(=O)CC12CC3CC(CC(C3)C1)C2 | -2.23% [at 125 µM] |  |
| Cc1cccc(NC(=O)c2ccccc2NC(=O)c2ccco2)c1 | -1.83% [at 125 µM] |  |
| CN(C)c1ccc(NC(=O)C2C3C=CC(C3)C2C(=O)O)cc1 (configuration not stated) | -6.82% |  |
| Cc1ccc(C(=O)Nc2ccccc2C(=O)NCc2ccco2)cc1 | 0.29% [at 125 µM] |  |
| CN(Cc1ccccc1)C(=O)c1ccccc1NC(=O)c1ccco1 | 3.37% [at 125 µM] |  |
| CCN(CC)S(=O)(=O)c1ccc(C)c(NC(=O)Cn2cnc3cc([N+](=O)[O-])ccc3c2=O)c1 |  | 30.9 µM (active) |
| CCOC(=O)CNC(=O)CSc1ccc2nnc(-c3cccnc3)n2n1 | -13.2% |  |
| COc1ccc(OC)c(NC(=O)CSc2ccc3nnc(-c4cccnc4)n3n2)c1 | 26.5% |  |
| Cc1cc(NC(=O)c2ccccc2F)nc2c1c(=O)oc1ccccc12 |  | 15.4 µM (active) |
| Cc1cc2nc3ccc(=[N+](C)C)cc-3sc2cc1N | -5.65% |  |
| O=C(Nc1cccc(C(F)(F)F)c1)c1ccccc1NC(=O)C1CCCCC1 |  | inactive |
